Measurements taken from PubChem BioAssay AID602144 (Vanderbilt Specialized Chemistry Center, 2011).
Unmarked numbers belong to inactive results. Rule as the data show it: active = remaining activity below about 50%; inactive = the rest.

These compounds were tested against Phospholipase D1 (Homo sapiens) (UniProt Q13393) (assay: PLD1 inhibitors in cells, Calu-1 cells, single concentration (AID 602144;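 also: tested at 200 nM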)). Conditions: cellular PLD1 activity, hits give low values.
Chain of Phospholipase D1 (Homo sapiens) (Q13393 whole entry, looked up): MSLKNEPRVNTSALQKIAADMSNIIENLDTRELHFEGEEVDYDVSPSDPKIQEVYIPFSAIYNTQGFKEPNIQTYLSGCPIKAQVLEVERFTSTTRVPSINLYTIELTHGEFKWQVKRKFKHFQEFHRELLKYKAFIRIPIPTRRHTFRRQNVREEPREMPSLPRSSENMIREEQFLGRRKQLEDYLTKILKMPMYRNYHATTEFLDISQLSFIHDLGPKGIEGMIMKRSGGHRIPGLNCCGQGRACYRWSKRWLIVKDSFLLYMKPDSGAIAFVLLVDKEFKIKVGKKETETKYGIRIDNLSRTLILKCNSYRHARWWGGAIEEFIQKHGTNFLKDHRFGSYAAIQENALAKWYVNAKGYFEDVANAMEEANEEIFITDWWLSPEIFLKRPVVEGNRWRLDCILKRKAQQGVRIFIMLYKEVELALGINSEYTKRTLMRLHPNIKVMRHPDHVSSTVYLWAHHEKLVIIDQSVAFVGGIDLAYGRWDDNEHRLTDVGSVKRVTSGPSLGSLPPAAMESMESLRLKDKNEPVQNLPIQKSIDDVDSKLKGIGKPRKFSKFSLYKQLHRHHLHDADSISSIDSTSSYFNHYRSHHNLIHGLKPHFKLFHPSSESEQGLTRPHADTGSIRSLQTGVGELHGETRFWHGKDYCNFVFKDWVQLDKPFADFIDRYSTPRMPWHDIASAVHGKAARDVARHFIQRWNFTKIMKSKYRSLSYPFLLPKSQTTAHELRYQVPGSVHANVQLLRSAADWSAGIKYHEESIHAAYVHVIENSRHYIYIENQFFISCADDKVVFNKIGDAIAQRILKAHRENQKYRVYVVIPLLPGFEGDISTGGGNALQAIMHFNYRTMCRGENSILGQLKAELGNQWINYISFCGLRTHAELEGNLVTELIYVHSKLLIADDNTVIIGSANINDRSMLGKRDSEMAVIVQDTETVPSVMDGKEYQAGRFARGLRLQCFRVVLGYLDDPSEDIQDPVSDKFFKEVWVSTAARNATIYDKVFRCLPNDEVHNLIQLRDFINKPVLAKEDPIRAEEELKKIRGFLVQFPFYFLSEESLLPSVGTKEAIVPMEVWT
Chain of Phospholipase D1 (Homo sapiens) (Q13393 whole entry, looked up): as above

Row | Structure (SMILES) | remaining activity [%]
1 | O=C(NCCN1CCC(n2c(=O)[nH]c3ccccc32)CC1)C1CCCCCCCCCC1 | 85.9
2 | O=C(NCCN1CCN(c2ccccn2)CC1)c1ccc(C(F)(F)F)cc1 | 152
3 | O=C(NCCN1CCC(n2c(=O)[nH]c3ccccc32)CC1)C1(c2ccccc2)CCC1 | 127
